Assay outcomes from PubChem BioAssay.
The list is not random: actives were taken first. Their share in the collection is about 4%.
TROY signal inh: inhibitors of TROY-driven NF-kB signaling, primary screen, Q293 LMP1-TROYcd cells, NF-kB luciferase, uHTS; AID 1347056, 2019; Q293 LMP1-TROYcd NF-kB luciferase reporter, 4 h; inhibition, % at 10 µM; 360,000 tested, 0.98% active;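 active = compounds whose plate-normalised and pattern-corrected inhibition of the luciferase reporter signal at the single screening dose is 50% or more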
TWEAK Fn14 block: inhibitors of TWEAK-Fn14 signaling, primary screen, luciferase reporter cells, uHTS; TWEAK-stimulated Fn14 reporter cells, luciferase luminescence, 8 h; inhibition, % at 10 µM; 360,000 tested, 2% active; AID 1159606, 2016; in the data active = inhibition above about 50%
KKLEB tox: cytotoxicity in KKLEB CF airway cells, primary screen, cytotoxicity control for CF NF-kB inhibitor project, cell-based, uHTS, fluorescence assay plates. KKLEB CF airway cells viability, ATPlite luminescence, overnight; stronger effect = lower value; cells stimulated with P. aeruginosa culture filtrate. 360,000 tested, 0.36% active. AID 602141, 2011. activity change (cytotoxicity), % at 5 µM;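 active = corrected activity change at or below -50% at 5 µM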
CF NFkB block: inhibitors of PAF-induced NF-kB signaling, primary screen, cell-based, GFP fluorescence, uHTS | KKLEB NF-kB-GFP reporter, GFP fluorescence overnight | inhibition, % at 5 µM | 360,000 tested, 0.86% active;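 active = at least 50% inhibition at 5 µM, scaled per plate between neutral and stimulator controls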;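 also: PAF is a Pseudomonas aeruginosa culture filtrate used as stimulus; plate controls were PAF-stimulated DMSO wells for no effect and unstimulated DMSO wells for full effect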
Peg3 promoter: Peg3 promoter-driven luciferase inhibitors, primary screen, cell-based, HeLa, luciferase luminescence; HeLa PEG-Prom luciferase reporter, overnight; inhibition, % at 20 µM; 360,000 tested, 1.7% active; AID 588405, 2011;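 active = inhibition of at least 50% at 20 µM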
HIF-2a block: HIF-2a reporter inhibitors, primary screen, luminescence, 786-0 RCC cells; 786-0 RCC cells HIF-2a reporter, luciferase luminescence, overnight; 360,000 tested, 0.72% active; inhibition, % at 18.8 µM; AID 624352, 2012;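 active = inhibition of the luminescence signal of 40% or more relative to plate controls, in a single-dose primary screen at 18.75 µM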
* = called active by the depositor; . = no result shown.

SMILES	TROY signal inh	TWEAK Fn14 block	KKLEB tox	CF NFkB block	Peg3 promoter	HIF-2a block
C=C(C)COc1ccc(-c2[nH]ncc2-c2ccccc2)c(O)c1	6.8	1.7	-1.9	6.0	11.8	13.9
O=C(Cc1ccccc1)N/N=C/c1cc(Br)cs1	-34.8	-29.0	-2.4	15.2	-89.8	-144.2
Cc1ccc(C(=O)NN=CC(=O)c2ccccc2)c(C)c1	51.8*	64.6*	-4.5	-3.1	-222.5	-213.3
CCN(CC(=O)Nc1c(F)cccc1F)C(=O)c1cccc(S(=O)(=O)NCc2ccccc2)c1	-7.5	4.4	-18.9	6.3	10.5	-0.3
O=[N+]([O-])c1ccc(Nc2nc(N/N=C\c3ccc4c(c3)OCO4)nc(N3CCCCC3)n2)cc1	11.6	54.5*	-3.1	-13.0	44.6	-6.9
COC(=O)[C@]12CCCCC=C1N(CCC1=CCCCC1)C(=O)[C@H](CC(=O)N1CCCCC1)C2	4.5	6.5	.	.	.	2.6
O=C(COC(=O)[C@@H]1CC(O)CN1S(=O)(=O)c1ccc2c(c1)OCCO2)Nc1cc(F)ccc1F (stereo not given in full)	-6.1	-3.3	-3.3	23.7	-9.5	3.1
O=C(CC1CCCC1)N1CCN(S(=O)(=O)c2cccc(F)c2)CC1	-19.0	6.9	5.9	12.8	3.4	8.0
Cc1cc2nc(-c3ccc(SCc4ccc(C(=O)O)cc4)nc3)[nH]c2cc1C	52.3*	21.7	5.7	-8.6	-134.3	-188.3
O=C1/C(=C/c2ccc(F)cc2)SC(=S)N1CC(=O)N1CCCCC1c1cccnc1 (stereo not given)	15.9	-18.7	-5.7	17.3	102.9*	34.1
C/C(=N\OCc1ccc(C#N)cc1)c1ccccc1	-127.3	-26.3	15.9	-21.3	-284.5	-331.4
COc1ccc2oc(C(=O)OC(C)C(=O)N3C(C)CCCC3C)c(C)c2c1 (stereo not given)	-13.6	9.1	-16.1	11.1	-26.8	-67.7
CC(C)(C)c1cc(C(=O)NN)n(Cc2ccc(F)cc2)n1	3.3	0.5	-14.6	9.0	4.9	13.0
COc1ccc(CN2C(=O)C(CC(=O)NC3CCCC3)CC(C(=O)N(C)C)=C2C)cc1 (stereo not given)	9.4	10.7	-5.1	-1.1	-21.5	8.6
C=CCOc1ccc2nc(NC(=O)OC)[nH]c2c1	-6.9	-0.3	-31.8	34.3	-71.7	-50.1
O=C1NC(=O)C(=C2CCOC2=O)N1	4.7	-1.1	3.1	-13.2	4.1	6.7
N/C(=N\OC(=O)c1ccccc1Cl)c1ccc(Cl)cc1	16.1	32.3	-1.5	0.0	-207.8	-161.5
COc1ccc(Oc2cn[nH]c2-c2ccc(O)cc2O)cc1	.	12.6	-2.6	13.5	15.6	-6.9
O=C(CN1CCN(Cc2ccccc2)CC1)N=Nc1c(O)[nH]c2ccccc12	32.3	-16.3	-8.1	-2.8	52.0*	12.9
Cn1c(CN2CCCCC2)nc2cc(NC(=O)c3ccccc3Cl)ccc21	22.0	51.7*	6.8	-1.0	1.9	-7.9
COc1cc(CNCc2ccc(OC)c(OC)c2OC)cc(OC)c1	13.4	3.6	-8.1	1.9	71.5*	10.2
COc1ccccc1NC(=O)C1CCN(C(=O)c2ccco2)CC1	10.8	40.6	-9.8	0.9	2.7	4.6
CC1(C)CC2CC(C)(CN2C(=O)c2cc(-c3ccc(O)cc3)on2)C1 (stereo not given)	62.4*	-35.3	1.6	-11.0	-20.1	2.0
CCc1ccc(Nc2n[n+](-c3ccccc3)c(-c3ccc(N(CC)CC)cc3)s2)cc1	29.8	43.1	1.1	33.1	84.5*	-122.8
O=C1c2ccccc2C(c2nnnn2Cc2ccccc2)N1Cc1cccnc1 (stereo not given)	-11.5	2.2	.	.	.	6.3
SMILES	TROY signal inh	TWEAK Fn14 block	KKLEB tox	CF NFkB block	Peg3 promoter	HIF-2a block
CC(C)CN(C(=O)COC(=O)c1ccccc1SCC(=O)N1CCCC1)C1CCS(=O)(=O)C1 (stereo not given)	4.7	8.1	2.8	18.3	8.2	-1.0
O=C(N/N=C/c1cc([N+](=O)[O-])ccc1N1CCNCC1)c1ccc([N+](=O)[O-])cc1	3.4	-120.8	-6.8	-5.3	102.5*	28.3
COc1cccc(NC(=O)N2CCc3nc(Nc4ccc(C(C)C)cc4)ncc3C2)c1	71.0*	74.8*	2.4	-13.2	-33.3	-59.1
CC(CC(=O)NC1CCCCC1)S(=O)(=O)c1ccc2c(c1)NC(=O)CO2 (stereo not given)	7.2	4.5	5.4	-1.0	-7.8	4.8
COc1ccc(O[C@@H]2O[C@H](COC(C)=O)[C@@H](OC(C)=O)[C@H](OC(C)=O)[C@H]2NC(C)=O)cc1	5.5	0.2	-0.8	2.3	79.4*	10.8
COc1ccc(Cc2nnc(N/N=C/c3ccc(Br)cc3)[nH]c2=O)cc1OC	14.3	-12.9	-15.5	8.4	-0.1	15.6
Cc1coc2c1C(=O)C(=O)c1c-2ccc2c1CCCC2(C)C	37.2	32.8	-16.3	69.7*	69.0*	-44.9
CC[N+](C)(CC)CCOC(=O)C(O)(c1ccccc1)C1CCCCC1 (stereo not given)	12.3	1.3	5.9	53.8*	-9.9	29.0
COc1cc(C(=O)Nc2cc(S(=O)(=O)N3CCOCC3)ccc2N2CCOCC2)cc(OC)c1C	9.9	-23.2	-15.8	15.8	-13.9	8.4
CC(=O)Oc1ccc(C#C/C=C2\c3ccccc3C(=O)N2c2ccccc2)cc1	-22.8	50.7*	-3.0	25.5	-288.5	-167.7
Cc1ccc(C(=O)/C=C/C(=O)c2ccc(C)cc2)cc1	-11.2	19.3	-67.4*	77.9*	112.5*	-34.5
O=C(CNc1cccc2ccccc12)N/N=C/c1ccc([N+](=O)[O-])o1	17.4	56.4*	6.6	-19.1	0.2	-68.1
Cc1cc(C(=O)COC(=O)c2ccc(O)cc2O)c(C)n1-c1ccccc1	82.8*	76.8*	21.3	14.3	-149.2	-151.5
c1cc2c(cc1C1CCCCC1)c1c3n2CCCNC3CCC1 (stereo not given)	-14.9	-23.0	-16.1	20.1	103.9*	31.4
CCN1CCN(S(=O)(=O)c2ccc(Cl)c(C(=O)N(C)Cc3cccs3)c2)CC1	-6.1	10.1	-51.8*	7.4	3.0	8.0
CCc1noc(C)c1C(=O)N1CCC(CCC(=O)Nc2cccc(C)c2)CC1	0.0	5.2	-6.3	-18.5	11.9	1.2
O=C(CN1c2ccccc2Sc2ccccc21)NNC(=O)Nc1ccc(Cl)cc1	31.0	11.0	-0.5	-12.6	27.1	33.2
C[n+]1cccc(C(=O)NNC(=O)C23CC4CC(CC(C4)C2)C3)c1	51.8*	0.9	9.5	11.2	11.3	20.5
O=c1c(-c2ccccc2Cl)coc2c(CN3CCCCC3)c(O)ccc12	2.9	64.3*	0.1	-7.7	11.7	19.8
CC(=O)c1ccc(NC(=O)Nc2ccncc2)cc1	5.3	57.6*	9.9	2.5	-56.3	-81.1
C(=N\Nc1nc2ccccc2s1)/c1ccc2c(c1)OCO2	5.2	35.6	-10.5	-9.0	-219.5	-144.1
